A number with no mark means an inactive call. Calls of active or inactive are those of the source. The call rests on the fitted dose curve; in most records, active means well fitted curve in the direction sought with a large enough effect; inconclusive means small, poorly fitted or top-dose-only effect, or another doubt; inactive means no such curve, though single readings can be large; an effect the other way counts as inactive or inconclusive.
Tests used:
[1] = molecular target: Alpha-galactosidase (Coffea arabica) (UniProt Q42656); experiment: Counterscreen for Glucocerebrosidase Inhibitors: qHTS Assay for Coffee Bean alpha-Galactosidase at pH 4.5 (AID 957); further: series mostly up to about 77 µM
In short: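 AC50 values derive from Hill-equation modeling of concentration-response data, normalized to no-enzyme and full-activity controls. The pH 4.5 citrate assay used 2 nM coffee bean enzyme and 80 uM fluorogenic substrate for 20 min.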

[2] = molecular target: Alpha-galactosidase (Coffea arabica) (UniProt Q42656); experiment: Counterscreen for Glucocerebrosidase Inhibitors: qHTS Assay for Coffee Bean alpha-Galactosidase at pH 5.9 (AID 998)
In short: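 Compounds were titrated from 0.7 nM to 77 uM against green coffee bean alpha-galactosidase (2 nM) using 80 uM fluorogenic 4-methylumbelliferyl substrate. After 20 min at room temperature, reactions were stopped at pH 10 and read by fluorescence.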

Alpha-galactosidase (Coffea arabica), sequence (Q42656 whole entry, looked up): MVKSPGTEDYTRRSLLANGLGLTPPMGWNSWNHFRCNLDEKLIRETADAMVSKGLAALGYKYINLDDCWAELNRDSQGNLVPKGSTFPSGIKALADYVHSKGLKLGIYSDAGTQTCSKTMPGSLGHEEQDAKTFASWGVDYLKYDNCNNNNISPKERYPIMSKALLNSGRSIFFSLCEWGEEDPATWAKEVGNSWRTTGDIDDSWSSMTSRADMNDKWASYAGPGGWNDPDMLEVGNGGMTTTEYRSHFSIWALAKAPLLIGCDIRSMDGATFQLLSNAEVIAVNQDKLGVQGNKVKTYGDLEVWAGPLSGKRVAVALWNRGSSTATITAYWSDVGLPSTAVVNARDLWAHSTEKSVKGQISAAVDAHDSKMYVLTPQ

Cc1cccc(C)c1OC[C@H](C)N
outcome [1]: inactive
outcome [2]: inactive

COc1ccccc1OC[C@H](O)CN1CCN(CC(=O)Nc2c(C)cccc2C)CC1
outcome [1]: inactive
outcome [2]: inactive

CCCCCN(CCCCC)C(=O)[C@H](CCC(=O)O)NC(=O)c1ccc(Cl)c(Cl)c1
outcome [1]: inactive
outcome [2]: inactive

CC(C)COC[C@H](CN(Cc1ccccc1)c1ccccc1)N1CCCC1
outcome [1]: inactive
outcome [2]: inactive

C=C[C@@]1(C)CC(=O)[C@@]2(O)[C@@]3(C)[C@H](O)CCC(C)(C)[C@@H]3[C@H](O)[C@H](OC(C)=O)[C@]2(C)O1
outcome [1]: inactive
outcome [2]: inactive

CC(=O)OCC1=C(C(=O)O)N2C(=O)[C@@H](NC(=O)CSc3ccncc3)[C@@H]2SC1
outcome [1]: inactive
outcome [2]: inactive

Nc1nc(SCc2ccc([N+](=O)[O-])cc2)c2ncn([C@@H]3O[C@@H](CO)[C@@H](O)[C@H]3O)c2n1
outcome [1]: inactive
outcome [2]: inactive

CC(C)(C)c1onc(OCP(=O)(O)O)c1C[C@@H](N)C(=O)O
outcome [1]: inactive
outcome [2]: inactive

Cn1cc(C(F)(F)F)nc1-c1ccc(OC[C@@H](O)CNCCOc2ccc(O)c(C(N)=O)c2)cc1
outcome [1]: inactive
outcome [2]: inactive

Cc1ccc(/C(=C/CN2CCCC2)c2ccccn2)cc1
outcome [1]: inactive
outcome [2]: inactive

CCCCCCCCCCCCCCCCCC(=O)O[C@H](CC(=O)O)C[N+](C)(C)C
outcome [1]: inactive
outcome [2]: inactive

CCCCCCCCCCCCCCCC(=O)NC[C@@H](COP(=O)([O-])OCC[N+](C)(C)C)OCC
outcome [1]: inactive
outcome [2]: inactive

C=CCN1CCc2c(cc(O)c(O)c2Br)[C@H](c2ccccc2)C1
outcome [1]: inactive
outcome [2]: inactive

COc1cc2nc(N3CC=[N+](C(=O)c4ccco4)CC3)nc(N)c2cc1OC
outcome [1]: inactive
outcome [2]: inactive

N[C@H](CCCP(=O)(O)O)C(=O)O
outcome [1]: inactive
outcome [2]: inactive

CNC(=O)[C@@H]1O[C@@H](n2cnc3c(N)ncnc32)[C@@H](O)[C@H]1O
outcome [1]: inactive
outcome [2]: inactive

Cc1ccc(OC[C@H](O)[C@H](C)NC(C)C)c2c1CCC2
outcome [1]: inactive
outcome [2]: inactive

Oc1cc(O)cc(/C=C\c2ccc(O)c(O)c2)c1
outcome [1]: inactive
outcome [2]: inactive

CCn1cc(C(=O)O)c(=O)c2cc(F)c(N3CCN[C@@H](C)C3)c(F)c21
outcome [1]: inactive
outcome [2]: inactive

CNCC[C@H](Oc1ccccc1C)c1ccccc1
outcome [1]: inactive
outcome [2]: inactive

COc1cc2nc(N3CCN(C(=O)[C@H]4COc5ccccc5O4)CC3)nc(N)c2cc1OC
outcome [1]: inactive
outcome [2]: inactive

Oc1cc2c(cc1O)[C@H](c1ccccc1)CNCC2
outcome [1]: inactive
outcome [2]: inactive

COC(=O)[C@](C)(N)Cc1ccc(O)cc1
outcome [1]: inactive
outcome [2]: inactive

CC(=O)S[C@@H]1CC2=CC(=O)CC[C@@]2(C)[C@H]2CC[C@]3(C)[C@H](CC[C@@]34CCC(=O)O4)[C@H]12
outcome [1]: inactive
outcome [2]: inactive

C=CCN1CCc2c(cc(O)c(O)c2Cl)[C@H](c2ccccc2)C1
outcome [1]: inactive
outcome [2]: inactive

Nc1ncnc2c1ncn2[C@@H]1O[C@@H](CO)[C@H](O)[C@@H]1O
outcome [1]: inactive
outcome [2]: inactive

Nc1ncnc2c1ncn2[C@@H]1O[C@@H](C(=O)NC2CC2)[C@H](O)[C@@H]1O
outcome [1]: inactive
outcome [2]: inactive

CC[C@H](C)[C@@H]1O[C@]2(CC[C@@H]1C)C[C@H]1C[C@H](CC=C(C)[C@@H](O[C@H]3C[C@H](OC)[C@H](O[C@H]4C[C@H](OC)[C@H](O)[C@H](C)O4)[C@H](C)O3)[C@@H](C)C=CC=C3CO[C@@H]4[C@@H](O)C(C)=C[C@H](C(=O)O1)[C@@]34O)O2
outcome [1]: inactive
outcome [2]: inactive

[N-]=[N+]=Nc1ccc(C(=O)CSC[C@@H](NC(=O)CC[C@@H](N)C(=O)O)C(=O)NCC(=O)O)cc1
outcome [1]: inactive
outcome [2]: inactive

COc1ccc([C@H]2Sc3ccccc3N(CCN(C)C)C(=O)[C@H]2OC(C)=O)cc1
outcome [1]: inactive
outcome [2]: inactive

CC(=O)O[C@@H]1C[C@]2(C)[C@H](C[C@@H](O)[C@H]3[C@@]4(C)CC[C@@H](O)[C@@H](C)[C@@H]4CC[C@@]32C)/C1=C(\CCC=C(C)C)C(=O)O
outcome [1]: inactive
outcome [2]: inactive

Cn1c(=O)c2c(nc(/C=C\c3cccc(Cl)c3)n2C)n(C)c1=O
outcome [1]: inactive
outcome [2]: inactive

CCCCCCCCCCCCCCCC(=O)O[C@H](CC(=O)O)C[N+](C)(C)C
outcome [1]: inactive
outcome [2]: inactive

COc1ccc(CCN(C)CCC[C@@](C#N)(c2ccc(OC)c(OC)c2)C(C)C)cc1OC
outcome [1]: inactive
outcome [2]: inactive

COc1cc2c(cc1C(F)(F)F)N(C(=O)Nc1cc(F)cc(-c3cccnc3)c1)CC2
outcome [1]: inactive
outcome [2]: inactive

CC(C)NC[C@@H](O)COc1ccc(CCOCC2CC2)cc1
outcome [1]: inactive
outcome [2]: inactive

c1ccc([C@@H]2CN3CCSC3=N2)cc1
outcome [1]: inactive
outcome [2]: inactive

Cc1ccccc1/C=C\C1=NCCN1
outcome [1]: inactive
outcome [2]: inactive

NC[C@H](O)C1CCCCCCC1
outcome [1]: inactive
outcome [2]: inactive

CCCC[S@@](=N)(=O)CC[C@@H](N)C(=O)O
outcome [1]: inactive
outcome [2]: inactive

O=C(O)[C@H]1CCCNC1
outcome [1]: inactive
outcome [2]: inactive

COc1ccc(CCN(C)CCC[C@@](C#N)(c2cc(OC)c(OC)c(OC)c2)C(C)C)cc1OC
outcome [1]: inactive
outcome [2]: inactive

O=C1c2c(O)cc(O)cc2O[C@@H](c2ccc(O)c(O)c2)[C@H]1O
outcome [1]: inactive
outcome [2]: inactive

Cc1cn([C@H]2C[C@H](N=[N+]=[N-])[C@H](CO)O2)c(=O)[nH]c1=O
outcome [1]: inactive
outcome [2]: inactive

CC(=O)/C(C)=N\O
outcome [1]: inactive
outcome [2]: inactive

CC[C@H](C)N(C)C(=O)c1cc2ccccc2c(-c2ccccc2Cl)n1
outcome [1]: inactive
outcome [2]: inactive

N.N.N.N.N.N.N.N.N.N.N.N.N.N.O.O.[Ru].[Ru].[Ru]
outcome [1]: inactive
outcome [2]: inactive

COCCc1ccc(OC[C@H](O)CNC(C)C)cc1
outcome [1]: inactive
outcome [2]: inactive

Nc1c2c(nc3ccccc13)CCC[C@H]2O
outcome [1]: inactive
outcome [2]: inactive

C[C@@H]1C(=O)N(C)C(=O)c2nc[nH]c21
outcome [1]: inactive
outcome [2]: inactive

S=C(Nc1ccccc1)Nc1nccs1
outcome [1]: inactive
outcome [2]: inactive

CCCCC[C@H](CC(=O)NO)C(=O)N[C@@H](C(=O)N1CCC[C@H]1CO)C(C)C
outcome [1]: inactive
outcome [2]: inactive

CCCCC[C@H](O)CCCC(=O)O
outcome [1]: inactive
outcome [2]: inactive

N=c1ccn2c(n1)O[C@@H]1[C@@H](O)[C@H](CO)O[C@H]12
outcome [1]: inactive
outcome [2]: inactive

N[C@@H]1CCN(O)C1=O
outcome [1]: inactive
outcome [2]: inactive

CN(C)CC[C@H](c1ccc(Br)cc1)c1ccccn1
outcome [1]: inactive
outcome [2]: inactive

CCCN(CCc1ccccc1)[C@H]1CCc2c(O)cccc2C1
outcome [1]: inactive
outcome [2]: inactive
